Compounds without any hit were thinned out: in the full panel of roughly 83,000, 20% have a hit.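 Negative percent growth values reflect cell death: -40 means 40% of the cells present at the start died, and -100 means all died.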 Values without a mark were called inactive. Active and inactive are the calls of the source. How the source made its calls: active means growth percent below 10; inactive means the rest.
How the values were obtained:
Assay in all cases: NCI-60 one-dose screen, 48 h (100 = growth as untreated, 0 = no growth, -100 = all killed)
Settings in all cases: 10 µM unless noted
NCI-H23 lung = system: NCI-H23 lung
NCI-H226 lung = system: NCI-H226 lung
NCI-H322M lung = system: NCI-H322M lung
HOP-62 NSCLC = system: HOP-62 NSCLC
NCI-H460 lung = system: NCI-H460 lung
HOP-92 NSCLC = system: HOP-92 NSCLC
NCI-H522 lung = system: NCI-H522 lung
A549/ATCC NSCLC = system: A549/ATCC NSCLC
786-0 renal = system: 786-0 renal
COLO 205 colon = system: COLO 205 colon
DU-145 prostate = system: DU-145 prostate
K-562 leukemia = system: K-562 leukemia
MALME-3M melanoma = system: MALME-3M melanoma
MDA-MB-231 breast = system: MDA-MB-231 breast
RXF 393 renal = system: RXF 393 renal
SF-268 CNS = system: SF-268 CNS
SF-295 CNS = system: SF-295 CNS
UACC-257 melanoma = system: UACC-257 melanoma
M14 melanoma = system: M14 melanoma

Compound	growth (NCI-H23 lung)	growth (NCI-H226 lung)	growth (NCI-H322M lung)	growth (HOP-62 NSCLC)	growth (NCI-H460 lung)	growth (HOP-92 NSCLC) [%]	growth (NCI-H522 lung)	growth (A549/ATCC NSCLC)	growth (786-0 renal)	growth (COLO 205 colon)	growth (DU-145 prostate)	growth (K-562 leukemia)	growth (MALME-3M melanoma)	growth (MDA-MB-231 breast)	growth (RXF 393 renal)	growth (SF-268 CNS)	growth (SF-295 CNS)	growth (UACC-257 melanoma)	growth (M14 melanoma)
CC(=O)N1CC(Nc2ccc(OC(F)(F)F)cc2)=CC1=O	56.8%	67.5%	43.3%	30.2%	20.6%	50	29.3%	38.9%	53.6%	4.8% (active)	27%	8.54% (active)	55.7%	55%	39.6%	59.8%	14.7%	46.6%	4.04% (active)
CCOC(=O)CC(=O)c1c(C)cc(C)cc1C	111%	104%	114%	110%	105%	111	62.5%	107%	98.3%	117%	110%	112%	113%	103%	100%	107%	103%	112%	99.6%
Cc1ccn2c(-c3csc(Nc4cccc(O)c4)n3)c(C)nc2c1	25.5%	35.7%	58.4%	2.98% (active)	13.7%	52.2	-17.4% (active)	38.9%	40.1%	-87.1% (active)	17.7%	2.56% (active)	65.4%	-1.81% (active)	0.213% (active)	39.5%	16.3%	77.2%	16%
COc1ccc(CN2C(=O)/C(=C\c3cc(OC)c(OC)c(OC)c3)c3cc(OC)ccc32)cc1	-44% (active)	-21.1% (active)	8.29% (active)	17.1%	-42.2% (active)	37.6	-70.1% (active)	3.05% (active)	9.78% (active)	-46.3% (active)	7.67% (active)	1.94% (active)	36.4%	11.1%	-53% (active)	7.98% (active)	39.7%	25.7%	-28% (active)
CCCCNC(=O)NS(=O)(=O)c1ccc(N2N=C(c3cc(C)ccc3C)CC2c2cc(OC)c(OC)c(OC)c2)cc1 (centres undefined)	-26.1% (active)	75.2%	66.7%	53.8%	57.5%	62.4	53.7%	32.6%	47.9%	44.7%	88.9%	36.1%	25.3%	79.4%	44.7%	66%	8.51% (active)	59.3%	8.53% (active)
O=C(C[C@@H](C(=O)NCc1cccc(C(F)(F)F)c1)N1C(=O)[C@@H](N2C(=O)OC[C@@H]2c2ccccc2)[C@H]1/C=C/c1ccccc1)NC1CCN(Cc2ccccc2)CC1	36.2%	88.6%	73.1%	72.7%	13.1%	76.7	33.8%	53.5%	76.3%	45.7%	67.2%	-51% (active)	-17.1% (active)	64.3%	74.4%	57.9%	102%	77.4%	83.2%
NC(=S)N/N=C/c1cc(-c2cccc(N)c2)ccn1	23.1%	16.5%	8.21% (active)	5.98% (active)	5.59% (active)	39.7	-17.3% (active)	21.7%	31.4%	25.5%	28.1%	14.9%	15.6%	57.6%	34.5%	21.2%	9.47% (active)	29.3%	1.75% (active)
Clc1ccc(-c2nnc(COc3ccccc3Cl)o2)cc1	80.6%	93.8%	76.9%	61.3%	82.9%	49.2	70.9%	58.3%	23.3%	90.8%	95.6%	74.7%	72.4%	67.4%	46.9%	75.5%	89.8%	80.6%	76.4%
O=C1c2cccnc2C(=O)c2c1c(C(=O)OCCN1CCCCC1)c1ccccn21	-53.2% (active)	-15.3% (active)	-81.7% (active)	-34.5% (active)	-16.7% (active)	12.5	-64.5% (active)	-46.6% (active)	-45.9% (active)	-70.3% (active)	-89.7% (active)	-40.9% (active)	-74.3% (active)	-27.9% (active)	-44.5% (active)	-19.8% (active)	-37% (active)	-75% (active)	-20.8% (active)
CCOC(=O)c1ccc2c(c1)nc(/C=C/c1ccc(Cl)cc1)n2-c1cc(C(C)(C)C)[nH]n1	77.6%	44.5%	48.7%	43.1%	59%	48.2	52.2%	32.8%	42.7%	62.5%	74.1%	19.1%	61.2%	52.5%	21.3%	54.6%	56.2%	67%	83.4%
O=C(CN1CCN(c2cc3c(cc2F)c(=O)c(C(=O)O)cn3C2CC2)CC1)Nc1nc(-c2ccccc2)cs1	86.4%	77.3%	102%	81.1%	73.3%	70.8	75.5%	65.2%	75.5%	93.3%	79.7%	64.5%	89.8%	95.5%	78.2%	83.9%	69.9%	65.2%	76%
CSc1ccc(N=C=C(c2ccccc2)c2ccccc2)cc1	99%	95.7%	107%	96.1%	102%	85.4	71.8%	78.4%	95.6%	107%	109%	60.4%	105%	84.7%	105%	95.8%	96.1%	93.3%	80.4%
CC(C)[C@H]1COC(=O)N1[C@@H]1C(=O)N([C@@H](CCC(=O)N2CCN(C3CCCC3)CC2)C(=O)N[C@@H]2CCCc3ccccc32)[C@@H]1/C=C/c1cccc(Br)c1	64.7%	74%	39.3%	59.5%	31.6%	44.7	27.4%	25.7%	44.3%	24%	40.5%	41.9%	13.1%	26.3%	53.3%	8.27% (active)	51.5%	-34.6% (active)	25.8%
COc1ccc2nc3cc(Cl)ccc3c(N3CCN(c4nccc(Nc5ccccc5)n4)CC3)c2c1	69.8%	95.4%	88.3%	79.2%	67.4%	67	7.15% (active)	65.1%	59.1%	89.8%	75.2%	41.5%	110%	70.2%	35%	61.3%	78.3%	82.2%	60.8%
CS(=O)(=O)c1c(Nc2ccccc2)n[nH]c1N	105%	105%	103%	109%	110%	85	100%	95.9%	96.7%	105%	115%	93.2%	124%	103%	114%	111%	126%	105%	113%
COCCCNc1nc(NC(=O)c2ccc(F)cc2C)cc(-c2cccnc2)n1	107%	89.1%	102%	99.4%	102%	67	78.6%	79.8%	98.4%	111%	110%	104%	107%	81.1%	99.5%	104%	104%	84.1%	103%

Source: PubChem BioAssay (NCI)
